Compound activity from PubChem BioAssay.
TDP1 cell noCPT = qHTS for Inhibitors of human tyrosyl-DNA phosphodiesterase 1 (TDP1): qHTS in cells in absence of CPT; actives 15% (n = 420,000); DT40 Tdp1-/- hTDP1 cells, no CPT, ATP luminescence, 48 h; Potency, µM (series often up to 46.2 µM), for the others: top-dose activity change, negative = growth inhibition, actives largely listed as inhibitors; also: potency is read from the fitted curve at half-maximal effect; % is scaled to controls: 0 for no effect and ±100 for the full control effect; nearly all actives have a fitted effect of over 55% in size
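Luminescent ATP content (CellTiter-Glo) served as the growth readout. Knockout chicken DT40 cells expressing human TDP1 were exposed to compounds without camptothecin for a minimum 48 hr at 37 °C.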
ClpP mod = qHTS Assay for Activators of ClpP. ATP-dependent Clp protease proteolytic subunit (Bacillus subtilis (strain 168)), P80244. purified B. subtilis ClpP, FRET peptide cleavage, 20 min. Potency, µM (series often up to 57.5 µM), without a hit: at the highest dose activity change, negative = active. actives 1.9% (n = 340,000); active = well fitted falling curve with a large enough effect; inconclusive = small, poorly fitted or top-dose-only effect; inactive = no such curve, though single readings can be large or run the other way; also: potency is read from the fitted curve at half-maximal effect; the source files actives as falling curves though it sought activators and does not explain the sign; nearly all actives have a fitted effect of over 65% in size
Target sequence (P80244 whole entry, looked up): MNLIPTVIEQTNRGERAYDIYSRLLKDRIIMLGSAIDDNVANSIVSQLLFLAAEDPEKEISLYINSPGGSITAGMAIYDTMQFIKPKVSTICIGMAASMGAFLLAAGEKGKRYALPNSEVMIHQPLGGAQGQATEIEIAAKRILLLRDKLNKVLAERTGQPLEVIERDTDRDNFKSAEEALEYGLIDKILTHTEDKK
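ClpP 10 microg/mL final, pH 8 Tris/KCl buffer with BSA, glycerol, Tween-20; compound pinned in; FRET-FV substrate; RT 20 min; Ex320/Em430; ΔFRET vs ADEP 5.8 microM, DMSO, no enzyme.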
DRD3 antagonist = qHTS of D3 Dopamine Receptor Antagonist: qHTS. D(3) dopamine receptor (Homo sapiens), P35462. D3R cells, DiscoveRx beta-arrestin luminescence, antagonist mode; stronger effect = lower value. actives 2.5% (n = 360,000). max response, negative = inhibition, %; in the data active = max response below about -50%; inconclusive = no clear call, values can overlap the other calls; also: % is scaled to controls: 0 for no effect and ±100 for the full control effect
Target sequence (P35462 whole entry, looked up): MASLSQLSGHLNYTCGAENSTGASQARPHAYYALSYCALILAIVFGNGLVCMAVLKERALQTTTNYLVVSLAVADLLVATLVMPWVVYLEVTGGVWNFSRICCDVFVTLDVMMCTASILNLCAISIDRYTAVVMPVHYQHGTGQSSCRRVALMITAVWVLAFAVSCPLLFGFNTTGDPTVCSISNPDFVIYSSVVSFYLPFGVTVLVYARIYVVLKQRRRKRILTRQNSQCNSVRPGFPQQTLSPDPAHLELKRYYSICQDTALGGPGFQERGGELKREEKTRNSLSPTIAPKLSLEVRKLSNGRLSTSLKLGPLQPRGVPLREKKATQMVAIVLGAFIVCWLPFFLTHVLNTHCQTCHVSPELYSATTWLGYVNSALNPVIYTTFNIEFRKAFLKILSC
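Cells plated overnight at 1500 cells/well, then exposed to library compounds with dopamine controls for 90 minutes at 37 degrees C. DiscoveRx reagent added for 30–60 minutes at room temperature; luminescence read, quantitative HTS format.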
IL-1B inflam inh = qHTS for Inhibitors of Inflammasome Signaling: IL-1-beta AlphaLISA Primary Screen | THP-1 LPS/ATP IL-1B secretion, AlphaLISA, 16 h; stronger effect = lower value | AID 743279, 2014 | activity change, % at 57.5 µM | actives 4.7% (n = 360,000); in the data active = activity change below about -50%; inconclusive = mostly about -30% to -49%; also: % is scaled to controls: 0 for no effect and ±100 for the full control effect
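Secreted IL-1B measured by AlphaLISA bead assay after 16 h compound exposure of THP-1 cells; compounds (final up to 57.5 uM) added 1 h before LPS (250 ng/mL) and ATP (1.25 mM) stimulation; lower signal means less secretion.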
DRD3 agonist = qHTS of D3 Dopamine Receptor Agonist: qHTS; D(3) dopamine receptor (Homo sapiens), P35462; D3R DiscoveRx beta-arrestin cells, luminescence, 90 min; max activation, %; actives 0.58% (n = 410,000); in the data active = max activation above about 30%; also: 0% is about no effect
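Agonist mode: compounds and dopamine controls were applied to plated cells for 90 min at 37 degrees C after an overnight attachment at 1500 cells/well. Luminescent read-out followed 30 - 60 minutes at room temperature with DiscoveRx detection reagent.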
TDP1 cell CPT = qHTS for Inhibitors of human tyrosyl-DNA phosphodiesterase 1 (TDP1): qHTS in cells in presence of CPT; actives 12% (n = 420,000); AID 686979, 2013; chicken DT40 Tdp1-/-;hTDP1 cells + 20 nM CPT, ATP luminescence, 48 h; Potency, µM (titrated, usually from 46.2 µM), for inactives: at the highest dose activity change, negative = growth inhibition, hits mostly inhibitors; also: potency is read from the fitted curve at half-maximal effect; % is scaled to controls: 0 for no effect and ±100 for the full control effect; nearly all actives have a fitted effect of over 55% in size
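Chicken DT40 Tdp1-/- cells stably complemented with human TDP1 were seeded at 400 cells/well in medium containing 20 nM camptothecin, exposed to pin-transferred compounds, and grown at 37 °C for at least 48 hr. Viability was read as ATP luminescence.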
Starred values were filed as active, the others as inactive; ? = inconclusive; . = no result given; ! = not confirmed by another sample; [ ] = another dose, or the depositor's remark. A selection: hits, their analogues and other compounds. The true share with any hit is near 21%. Unless noted, calls follow the shape of the dose curve; as a rule, active = well fitted inhibition curve with a large enough effect; inconclusive = small, poorly fitted or top-dose-only effect; inactive = flat fitted curve, though single readings scatter.

SMILES	TDP1 cell noCPT	ClpP mod	DRD3 antagonist	IL-1B inflam inh	DRD3 agonist	TDP1 cell CPT
CC(=O)Nc1sc(C)c(C)c1C(=O)OCC(=O)Nc1cccc(C)c1	16µM*	5%	?	-59*	-22	16µM*
COc1ccc(NC(=O)CSc2nc(-c3ccccc3)c3ccccc3n2)cc1	?	0%	.	.	-23	-13%
Cc1ccc(C)c(NC(=O)Cn2c(=O)n(CC3CCCO3)c(=O)c3ccccc32)c1 (configuration not stated)	?	-21%	.	.	8	3%
Cc1ccc(CN2C(=O)CCC2C(=O)NCc2ccccc2Cl)cc1 (configuration not stated)	7%	1%	8	10	-8	-5%
COc1ccc(C2CC(=O)c3c([nH]c(C(=O)OC4CCC(C)CC4)c3C)C2)cc1OC (configuration not stated)	-14%	-3%	.	.	4	?
COc1cc(C(=O)NC2CCCc3c2cnn3-c2ccccc2F)cc(OC)c1OC (configuration not stated)	2.9µM*	1%	15	-21	-2	10µM*
O=C(c1ccccc1N(Cc1ccccc1)S(=O)(=O)c1ccccc1)N1CCOCC1	?	-1%	-15	-18	-4	-13%
CC(=O)Nc1ccc(S(=O)(=O)NC(CC(=O)NCCc2ccccc2)C(C)C)cc1 (configuration not stated)	2%	0%	-20	19	-17	3%
Cc1cccc(S(=O)(=O)NNC(=O)c2sc(C)nc2C)c1	-20%	.	14	34	13	-5%
COc1ccccc1NC(=O)CCc1nc(-c2ccccc2F)no1	-23%	36%	10	9	-6	?
O=C(Nc1ccc(N2CCOCC2)nc1)c1ccc(C(F)(F)F)cc1	?	.	19	27	1	2%
CCOC(=O)Nc1ccc2c(c1)C(=NO)c1ccccc1-2	21µM*	1%	6	-75*	2	18µM*
O=S(=O)(/C=C/c1ccccc1)N1CCN(c2nc(-c3ccccc3)nc3ccccc23)CC1	?	.	-2	-2	-1	-6%
CCOC(=O)c1nn(-c2ccc(F)cc2)c(=O)cc1OCC(=O)N1CCN(c2ccccc2)CC1	?	-22%	0	-13	-13	?
COc1ccc(CNC(=O)c2sc(=O)n(Cc3ccccc3C)c2C)cc1	?	-1%	-28	-10	1	?
Cc1ccc(C)c(NC(=O)Cn2c(=O)n(Cc3nc(C)no3)c(=O)c3cc4c(cc32)OCO4)c1	?	?	.	.	-4	?
CCc1ccc(C(=O)C[n+]2cccc3cc(OC)ccc32)cc1	3.3µM*	2%	5	?	-2	2.9µM*
O=C(OCc1nc2ccsc2c(=O)[nH]1)c1ccc(Cl)s1	-10%	-2%	7	14	9	?
Cc1nn(C(=O)c2c(-c3ccccc3)noc2C)c(C)c1N=Nc1cc(C(F)(F)F)cc(C(F)(F)F)c1	-3%	1%	6	35	-1	-2%
O=C(Nc1ccn(Cc2ccccc2F)n1)c1ccc(COc2ccc(Br)cc2)cc1	?	-16%	14	-27	-4	11µM*
Cc1ccc(C)c(NC(=O)C(=O)NCCc2c[nH]c3ccccc23)c1	?	.	2	-22	9	-29%
O=C(NCC1CCCO1)C(C(=O)c1ccccc1)n1ccccc1=O (configuration not stated)	10µM*	-3%	2	8	1	?
Cc1ccc(N(C)S(=O)(=O)c2cccc(C(=O)N(C)Cc3cnn(-c4ccccc4)c3)c2)cc1	?	-2%	20	-81*	3	?
COc1ccccc1/C=C/c1cncc(/C=C/c2ccccc2OC)c1	13µM*	-7%	.	.	.	?
CN(C(=O)c1cccc(NC(=O)Cc2ccc(NC(=O)C3CCCN(C(=O)c4ccccc4)C3)cc2)c1)C1CCC1 (configuration not stated)	?	1%	22	29	-4	?
SMILES	TDP1 cell noCPT	ClpP mod	DRD3 antagonist	IL-1B inflam inh	DRD3 agonist	TDP1 cell CPT
Cc1cccc(C)c1OCC(=O)Nc1ccc(NC(=O)c2ccco2)cc1	21µM*	.	-11	-17	-2	26µM*
Cc1ccc2cc(C(c3nnnn3Cc3ccccc3)N3CCN(c4ccccc4)CC3)c(=O)[nH]c2c1 (configuration not stated)	?	-17%	23	-21	2	13µM*
O=C(O)/C=C/c1cn(Cc2ccccc2Cl)nc1-c1ccccc1	?	2%	-2	52	2	?
COc1cccc(C(=O)Nc2ccc(S(=O)(=O)N(Cc3ccccc3)c3ccccc3)cc2)c1	5.8µM*	?	.	.	-13	?
C[C@@H]1CN([C@H](C)CO)C(=O)Cc2cc(NC(=O)Nc3ccccc3)ccc2O[C@@H]1CN(C)Cc1ccc2c(c1)OCO2	?	-6%	3	-64*	-29	?
CCOc1cc(CC(=O)N[C@@H](CC(C)C)c2ccccc2N2CCCCC2)ccc1C(=O)O	-5%	2%	37	23	96*!	-21%
COC1C(O)C(CO)OC1n1c(Br)nc2c(=O)[nH]c(N)nc21 (configuration not stated)	1%	.	.	.	.	-12%
Cc1cc(C)n2c(Nc3ccc4c(c3)OCCO4)c(-c3ccccc3)nc2n1	?	-4%	-10	-15	-10	?
O=C(NCC1(N2CCCCC2)CCCCC1)c1ccc(-n2cc(NC(=O)c3cccnc3)cn2)cc1	?	.	.	.	.	-5%
COc1cccc(/C=N/n2c(N)nc3ccccc32)c1OC	-24%	?	38	-68*	30*	-26%
CNc1nc(-c2ccc3c(c2)CCN3C(=O)c2ccc(F)cc2)cs1	?	-1%	2	-7	1	?
COc1ccc(CN2C(=O)C(CC(=O)NC3CC3)CC(C(=O)N3CCOCC3)=C2C)cc1 (configuration not stated)	?	1%	0	37	-2	-22%
O=C(CN1C(=O)S/C(=C\c2ccccc2)C1=O)NC1CCS(=O)(=O)C1 (configuration not stated)	-11%	.	4	-15	20	-2%
CC1(C)CC(n2c(NCCO)nc3c(c2=O)C2(CCCC2)Cc2ccccc2-3)CCO1 (configuration not stated)	?	32µM*	-6	-66*	-2	?
